Experimental data from PubChem BioAssay (NCATS).
Records with an inconclusive call do not appear. Activity calls are given as the source filed them. Calls come from the whole dose curve; as a rule, active = well fitted curve in the direction sought with a large enough effect; inconclusive = small, poorly fitted or top-dose-only effect, or another doubt; inactive = no such curve, though single readings can be large; an effect the other way counts as inactive or inconclusive.

Key:
CASKI = test: Primary qHTS to identify gynecologic anti-cancer compounds using libraries of approved drugs and bioactive compounds (AID 1345084); details: Gynecologic cancer cell panel viability, ATPlite luminescence, 48 h; series mostly up to 57.5 µM; note: nearly all actives have a fitted effect of over 55% in size
How it was run: (§1)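 Cell viability after 48 h drug treatment, ATPlite luminescence readout; five doses.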

Es-2 = test: as above; details: Gynecologic cancer cell panel viability, ATPlite luminescence, 48 h; series mostly up to 57.5 µM
How it was run: as §1

JEG-3 = test: as above; details: Gynecologic cancer cell panel viability, ATPlite luminescence, 48 h; series mostly up to 57.5 µM
How it was run: as §1

SKOV3 = test: as above; details: Gynecologic cancer cell panel viability, ATPlite luminescence, 48 h; series mostly up to 57.5 µM
How it was run: as §1

HeLa = test: as above; details: Gynecologic cancer cell panel viability, ATPlite luminescence, 48 h; series mostly up to 57.5 µM
How it was run: as §1

Hek293T = test: as above; details: Gynecologic cancer cell panel viability, ATPlite luminescence, 48 h, control line for the selectivity index; series mostly up to 57.5 µM
How it was run: as §1

PA-1 = test: as above; details: Gynecologic cancer cell panel viability, ATPlite luminescence, 48 h; series mostly up to 57.5 µM
How it was run: as §1

Tov-21-G = test: as above; details: Gynecologic cancer cell panel viability, ATPlite luminescence, 48 h; series mostly up to 57.5 µM
How it was run: as §1

Tov112D = test: as above; details: Gynecologic cancer cell panel viability, ATPlite luminescence, 48 h; series mostly up to 57.5 µM
How it was run: as §1

OV90 = test: as above; details: Gynecologic cancer cell panel viability, ATPlite luminescence, 48 h; series mostly up to 57.5 µM
How it was run: as §1

[1] = qHTS assay to identify inhibitors of the type 1 interferon - major histocompatibility complex class I in skeletal muscle: Counter screen cell viability and HiBit confirmation (AID 1347412); details: iHSKM muscle cells + IFN-b, HiBiT or CellTiter-Glo, 24 h; HiBiT; note: nearly all actives have a fitted effect of over 60% in size
How it was run: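 HLA-B*08:01–HiBiT knock-in immortalized human myoblasts (C25cl48) stimulated with 4.0 ng/ml human IFN-beta and dosed with compound in a 12-point 1:3 titration (top final 46 uM). After 24 hrs at 37 C, HiBiT lytic luminescence or CellTiter Glo ATP read out.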

Measured: Potency
Potency is the fitted concentration of half-maximal effect.

C=CC(=O)Nc1cccc(Nc2nc(Nc3ccc(NC4CN(CCF)C4)cc3OC)ncc2C(F)(F)F)c1
inactive: Es-2 | JEG-3
active: CASKI 17.8 µM | SKOV3 12.6 µM

CC(C)=CCC/C(C)=C/COCC1OC(n2ccc(=O)[nH]c2=O)C(O)C1O (stereo unspecified)
not listed: OV90 | [1]
inactive: all other assays above

Cc1nnc(C[C@@H]2C=C(c3ccc(Cl)cc3)c3ccccc3-n3c(C)nnc32)o1
active: Es-2 12.6 µM | OV90 20 µM
inactive: CASKI

CCS(=O)c1nc(-c2cccc(OCc3ccccc3)c2)cc(C(F)(F)F)n1 (stereo unspecified)
not listed: JEG-3 | Hek293T | PA-1 | [1]
inactive: all other assays above

CC1=CC2/C=C(\C)CCC(O)C(=O)C(O)CC(=O)C23C(=O)NC(CC(C)C)C3C1C (stereo unspecified)
not listed: SKOV3 | [1]
inactive: all other assays above

CCOC(=O)c1cnc2ccc(-c3cncc(NS(=O)(=O)c4ccccc4)c3)cn12
active: CASKI 2 µM | Es-2 3.16 µM | HeLa 1.58 µM | Hek293T 1.78 µM | JEG-3 7.08 µM | OV90 11.2 µM | PA-1 1.78 µM | SKOV3 31.6 µM | Tov-21-G 4.47 µM | Tov112D 1.41 µM

O=C1C(Cc2ccc(O)cc2)N2C(=O)CCN(C(=O)NCc3ccccc3)C2CN1Cc1cccc2ccccc12 (stereo unspecified)
active: Es-2 8.91 µM | SKOV3 20 µM | Tov-21-G 7.94 µM
inactive: CASKI | JEG-3

C=C1C(=O)OC2/C=C(/C)C3=CC(=O)C(C)(CC(OC(=O)/C(C)=C/COC(C)=O)C12)O3 (stereo unspecified)
active: Es-2 7.08 µM | Tov-21-G 11.2 µM
inactive: HeLa | OV90

CCCCNc1ncc(C(=O)NCc2ccc(-n3ccnc3)cc2)c(NC2CCC(O)CC2)n1 (stereo unspecified)
inactive: Es-2 | Hek293T | SKOV3

COC(C)(C)CCn1nc(Nc2c(C)cccc2C)c2cnc(Nc3ccc(OCCN4CCCC4)c(F)c3)nc21
inactive: Tov112D
active: Es-2 15.8 µM | OV90 14.1 µM | PA-1 2.82 µM | SKOV3 15.8 µM | Tov-21-G 1.78 µM | [1] 15.7 µM
